Luc counter – Kinase-Glo luciferase inhibition (counter-screen); Kinase-Glo luciferase, ATP luminescence, 8 min; Potency, µM (series often up to 38.3 µM), without a hit: at the highest dose activity change, negative = inhibition, hits mostly inhibitors; 200,000 tested, 0.28% active; active = well fitted inhibition curve with a large enough effect; inconclusive = small, poorly fitted or top-dose-only effect; also: potency is read from the fitted curve at half-maximal effect; nearly all actives have a fitted effect of over 60% in size
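Compound is pinned into ATP-containing buffer (10 uM ATP, imidazole pH 7.2, 7 mM MgCl2). Kinase-Glo luciferase reagent is then added. Light output is recorded following an 8-min room-temperature incubation.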
ALDH1A1 block – inhibitors of human aldehyde dehydrogenase 1A1; 220,000 tested, 7.3% active; Potency, µM (series often up to 75.3 µM), without a hit: at the highest dose activity, negative = inhibition, usual class: inhibitors; Purified ALDH1A1, NADH fluorescence, propionaldehyde substrate;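 also: potency is read from the fitted curve at half-maximal effect; plate controls were no enzyme wells and a reference inhibitor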
PNC inhibitor – inhibitors of perinucleolar compartment assembly; 140,000 tested, 3.1% active; activity change (PNC), negative = inhibition, % at 10 µM; PC3M PTB-GFP, PNC prevalence imaging, 16 h; hits give low values;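 active = readout at or below -70, meaning at least 70% loss of cells showing the perinucleolar compartment, a nuclear body marking cancer cells; inconclusive = readout between -30 and a set limit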;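 also: plate controls were DMSO wells for no effect and camptothecin positive control wells for full effect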
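Read-out is percentage of cells bearing a perinucleolar compartment, from automated 20x imaging of fixed, Hoechst-stained PC3M PTB-GFP cells. Cells were seeded 4 h, then exposed 16 h to compound (23 nl of library stock) in duplicate plates.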
IMPase cell inh – membrane-permeable compound that blocks inositol monophosphatase; CHO-M1 cells, IP1 accumulation, HTRF TR-FRET ratio; inhibition (IP1 accumulation), % at 46.1 µM; 120,000 tested, under 10 active; active = well fitted curve in the direction sought with a large enough effect in the signal ratio, not every such curve was filed as active; inconclusive = small, poorly fitted or top-dose-only effect, or a change in a side signal; inactive = no such curve, though single readings can be large or run the other way; the % refers to the signal ratio;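 also: cells stimulated with carbachol in lithium chloride buffer; plate controls were DMSO basal wells for no effect and reference inhibitor wells for full effect; higher means more IMPase inhibition seen as more IP1 and lower FRET ratio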
Target sequence (P97697 whole entry, looked up): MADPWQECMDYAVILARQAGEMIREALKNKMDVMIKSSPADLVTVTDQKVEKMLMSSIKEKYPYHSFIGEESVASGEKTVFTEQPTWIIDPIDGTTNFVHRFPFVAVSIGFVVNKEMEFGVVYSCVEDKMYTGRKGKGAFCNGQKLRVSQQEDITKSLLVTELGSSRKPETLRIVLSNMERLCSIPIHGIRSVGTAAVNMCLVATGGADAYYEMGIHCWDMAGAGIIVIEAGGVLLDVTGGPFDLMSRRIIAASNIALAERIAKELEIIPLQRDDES
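CHO-M1 cells (CHO stably expressing M1 receptor), compound up to 46 uM final, stimulated with carbachol (50 uM as added) in buffer with 50mM LiCl, pH 7.4, 30 min at 37C. Cytosolic IP1 read by TR-FRET; AC50 from Hill fits.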
Lamin A splicing – LMNA splicing modulation. Potency, µM (doses to about 46.1 µM), for the others: at the highest dose ratio change, negative = inhibition, hits mostly inhibitors. 200,000 tested, 0.01% active. HeLa LMNA splicing GFP/RFP minigene ratio, 48 h; active = well fitted inhibition curve with a large enough effect in the signal ratio, with a control signal flat, not every such curve was filed as active; inconclusive = small, poorly fitted or top-dose-only effect, or effect the other way, or a change in a side signal; the % refers to the signal ratio; also: potency is read from the fitted curve at half-maximal effect
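Read-out is the ratio of GFP to DsRed2 object intensity, acquired by 488 nm laser-scanning cytometry on HeLa lamin A-EGFP minigene reporter cells. Compound incubation 48 hrs at 37 °C in Opti-MEM with 2% FBS; DMSO 0.5% final.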
HPGD block – HPGD (human) dehydrogenase inhibition; P15428; purified HPGD, NADH fluorescence kinetic, PGE2 substrate; Potency, µM, without a hit: at the top dose activity change, negative = inhibition, usual class: inhibitors; 150,000 tested, 4.3% active; AID 894; also: potency is read from the fitted curve at half-maximal effect
Target sequence (P15428 whole entry, looked up): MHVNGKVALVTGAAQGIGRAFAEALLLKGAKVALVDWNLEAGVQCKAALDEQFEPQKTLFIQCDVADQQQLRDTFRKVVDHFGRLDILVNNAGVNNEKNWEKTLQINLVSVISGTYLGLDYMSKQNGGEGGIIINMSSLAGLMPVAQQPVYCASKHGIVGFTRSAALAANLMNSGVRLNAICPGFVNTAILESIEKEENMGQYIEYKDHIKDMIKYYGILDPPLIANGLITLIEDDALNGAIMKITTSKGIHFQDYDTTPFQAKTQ
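NADH formation kinetics: reaction with 30 uM PGE2 and 1 mM NAD+ (final), 20 nM enzyme, Tris-HCl pH 8 with Tween 20, after 15 min compound preincubation at room temperature. Fluorescence change, last versus first of five reads.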
* = called active by the depositor; [ ] = dose if it differs, or a comment. Compounds with a hit are over-represented: about 10% of the library has one in this group of screens. Unless noted, calls follow the shape of the dose curve; as a rule, active = well fitted inhibition curve with a large enough effect (not every such curve was filed as active); inconclusive = small, poorly fitted or top-dose-only effect, or another doubt; inactive = no such curve, though single readings can be large or run the other way. Unless noted, % is scaled to controls: 0 for no effect and ±100 for the full control effect.

`CCOC(=O)c1c(NC(=O)c2cc(-c3ccccc3)on2)sc2c1CCCC2` gave Lamin A splicing 1.7%[46 µM].
Screening CN(C)S(=O)(=O)Nc1ccc2c(c1)Cc1ccccc1-2 returned Luc counter 0.4%, ALDH1A1 block 8.5%, PNC inhibitor -12.0, IMPase cell inh 3.0, Lamin A splicing -11.3% and HPGD block 14.1µM*.
For CC(=O)N1C(=O)C2(C(C#N)=C(N)Oc3cc(C)oc(=O)c32)c2ccccc21 (stereo not given) the results were Luc counter 1.2%, ALDH1A1 block 5.5%, PNC inhibitor -114.9*, IMPase cell inh 15.0, Lamin A splicing -13.5% and HPGD block 2.0%.
For CCCCCSc1nc2c(c(=O)[nH]c(=O)n2C)n1C(C)C the results were Luc counter -1.2%, ALDH1A1 block inconclusive, PNC inhibitor -119.3*, IMPase cell inh -2.8, Lamin A splicing -2.9% and HPGD block -23.8%.
Screening COc1cc(OC)cc(-c2n[nH]c(=S)n2-c2ccc3c(c2)OCO3)c1 returned Luc counter 0.8%, ALDH1A1 block 5.0%, PNC inhibitor -104.1*, Lamin A splicing 1.5% and HPGD block 25.1µM*.
`Cc1noc(C)c1CSc1nnc(-c2ccccc2)n1N` gave Luc counter 14.5%, ALDH1A1 block 10µM*, PNC inhibitor 1.8, IMPase cell inh 0.7, Lamin A splicing 7.8% and HPGD block 20µM*.
For Cc1ccc(Nc2cc(C)nc3nc(C)nn23)c(C)c1 the results were Luc counter -0.4%, ALDH1A1 block 0.0%, PNC inhibitor 0.9, Lamin A splicing -2.0% and HPGD block -18.3%.
CCOc1ccc(C(=O)Nc2c(C(N)=O)oc3ccccc23)cc1 was read as Luc counter -0.8%, ALDH1A1 block -2.4%, PNC inhibitor -118.9*, IMPase cell inh -8.1, Lamin A splicing inconclusive and HPGD block inconclusive.
`O=C(O)COc1ccc(C(=O)c2ccccc2)cc1` gave ALDH1A1 block 1.1%.
O=C(OCc1nnc(-c2ccccc2)o1)c1ccc2c(c1)OCCO2 was read as Luc counter -2.0%, ALDH1A1 block 5.8%, PNC inhibitor -6.4, IMPase cell inh 6.6, Lamin A splicing -2.7%[0.0737 µM] and HPGD block 7.94µM*.
COC(=O)c1cccc(NC(=O)CCc2cc(OC)c(OC)c(OC)c2)c1 was read as Luc counter -3.0%, ALDH1A1 block -1.9%, PNC inhibitor inconclusive, Lamin A splicing inconclusive and HPGD block -13.9%.
COc1ccc(CCNc2cc(N3CCN(C(=O)c4ccccc4F)CC3)ccc2[N+](=O)[O-])cc1OC was read as Luc counter -0.6%, ALDH1A1 block 2.51µM*, PNC inhibitor 46.4, IMPase cell inh 0.2, Lamin A splicing 9.3% and HPGD block -22.5%.
CCOc1ccc(CNC(=O)c2cnc(SC)nc2C)cc1 was read as Lamin A splicing -8.0%[46 µM].
Cc1nc2nc(-c3cccnc3)[nH]n2c(=O)c1C was read as Luc counter -8.9%, ALDH1A1 block 17.8µM*, PNC inhibitor -20.4, IMPase cell inh 2.0, Lamin A splicing -1.2% and HPGD block -2.8%.
Screening Cn1c(CN2CCOCC2)nc2cc(NC(=O)c3ccccc3[N+](=O)[O-])ccc21 returned Lamin A splicing -6.6%[46 µM].
N#C/C(=C\c1ccc(O)c(O)c1)C(=O)c1ccc(O)c(O)c1 was read as Luc counter -6.0%, ALDH1A1 block inconclusive, IMPase cell inh inconclusive, Lamin A splicing inconclusive and HPGD block 7.94µM*.
Screening CCCCNc1cnn(-c2ccccc2)c(=O)c1Cl returned Luc counter -1.8% and ALDH1A1 block -2.7%.
`COc1ccc(C2/C(=C(/O)c3ccc(C)cc3)C(=O)C(=O)N2C)cc1` (stereo not given) gave Luc counter 1.7%, ALDH1A1 block -0.4%, PNC inhibitor -10.9, IMPase cell inh -8.4, Lamin A splicing -10.0% and HPGD block -11.3%.
